Assay outcomes as filed in PubChem BioAssay.
L3MBTL1 block: qHTS Assay for the Inhibitors of L3MBTL1 | Lethal(3)malignant brain tumor-like protein 1 (Homo sapiens), Q9Y468 | AlphaScreen L3MBTL1–H3K9me1 peptide binding | Potency, µM (doses to about 57.1 µM), for the others: at the highest dose activity, negative = inhibition, actives largely listed as inhibitors | 230,000 compounds, 0.66% hits; also: % is scaled to controls: 0 for no effect and ±100 for the full control effect; nearly all actives have a fitted effect of over 60% in size
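Read-out is AlphaScreen signal from streptavidin donor and nickel chelate acceptor beads (10 ug/mL final each) bridging L3MBTL1 (50 nM) and biotinylated K9-monomethylated H3(1-15) peptide (75 nM), after 30 min compound exposure at room temperature.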
BAZ2B block: qHTS Assay for Inhibitors of BAZ2B. Bromodomain adjacent to zinc finger domain protein 2B (Homo sapiens), Q9UIF8. AlphaScreen BAZ2B-H3K14Ac peptide displacement. Potency, µM (titrated, usually from 114 µM), for inactives: top-dose activity change, negative = inhibition, most hits filed as inhibitors. 360,000 compounds, 4.4% hits; also: % is scaled to controls: 0 for no effect and ±100 for the full control effect; nearly all actives have a fitted effect of over 60% in size
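AlphaScreen displacement: compounds (up to 110uM) incubated 30 min at room temperature with a preformed 50 nM BAZ2B/50 nM biotinylated H3K14Ac peptide complex in PBS pH 7.4 with Tween-20. Donor and acceptor beads at 10 ug/mL final added, 20 min light-protected before reading.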
Sfp PPTase inh: qHTS Assay for Inhibitors of Bacillus subtilis Sfp phosphopantetheinyl transferase (PPTase); Potency, µM, for inactives: largest response in the series, negative = inhibition, usual class: inhibitors; 310,000 compounds, 3.5% hits; Biochemical Sfp PPTase activity, qHTS; AID 1490, 2009;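 also: the enzyme is Sfp with the accession as filed and its product quenches rhodamine fluorescence; 0% = enzyme reaction without inhibitor and -100% = no enzyme wells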
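After 15 min at room temperature with compound, 15 nM Sfp received 5 uM rhodamine-CoA plus 12.5 uM BHQ-2-ybbR (50 mM Hepes pH 7.6, 10 mM MgCl2). Rate came from the fluorescence difference over 30 min, ex 525/em 598 nm.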
HP1b binding inh: HTS for Inhibitors of HP1-beta Chromodomain Interactions with Methylated Histone Tails; Potency, µM (top dose mostly 114 µM), without a hit: at the highest dose activity change, negative = inhibition, actives largely listed as inhibitors; AID 540317, 2011; Chromobox protein homolog 1 (Homo sapiens), P83916; 390,000 compounds, 0.56% hits; AlphaScreen HP1-beta / biotin-H3K9me3 peptide binding; also: nearly all actives have a fitted effect of over 70% in size
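HP1-beta protein (50 nM final) preincubated 30 min at room temperature with biotinylated H3(1-18)K9me3 peptide (50 nM) in PBS pH 7.4, 0.01% Tween-20, then compound added for 30 min. AlphaScreen streptavidin donor/nickel chelate acceptor beads (10 ug/mL final), 30 min dark, luminescence read.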
JMJD2A Tudor: qHTS Assay for Inhibitors of JMJD2A-Tudor Domain | 390,000 compounds, 4.4% hits | AlphaScreen JMJD2A-Tudor / H3K4me3 peptide binding | Potency, µM (doses to about 114 µM), for inactives: at the highest dose activity change, negative = inhibition, hits mostly inhibitors; also: % is scaled to controls: 0 for no effect and ±100 for the full control effect; nearly all actives have a fitted effect of over 50% in size
G9a inh: qHTS Assay for Inhibitors of Histone Lysine Methyltransferase G9a; Histone-lysine N-methyltransferase EHMT2 (Homo sapiens), Q96KQ7; G9a H3K9 monomethylation, AlphaScreen, 2 h; Potency, µM (top dose mostly 102 µM), inactives show top-dose activity, negative = inhibition, most hits filed as inhibitors; 350,000 compounds, 8.8% hits; AID 504332, 2011; also: % is scaled to controls: 0 for no effect and ±100 for the full control effect; nearly all actives have a fitted effect of over 75% in size
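Using a bead-based AlphaScreen, monomethylated H3K9 product from 2 h room-temperature reactions (G9a 20 nM, peptide 500 nM, SAM 20 uM) was detected with 0.5 ug/mL rabbit anti-H3K9me1 antibody.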
* marks the source's active call; other numbers are inactive results; [ ] = dose if it differs, or a comment. The list is not random: actives were taken first. Their share in the collection is about 12%. Calls follow the shape of the dose curve; as a rule, active = well fitted curve in the direction sought with a large enough effect; inconclusive = small, poorly fitted or top-dose-only effect, or another doubt; inactive = no such curve, though single readings can be large; an effect the other way counts as inactive or inconclusive. Potency is read from the fitted curve at half-maximal effect.

`Cc1cc(N2C(=O)C=CC2=O)c([N+](=O)[O-])cc1C` gave L3MBTL1 block -10%, BAZ2B block 56µM*, Sfp PPTase inh -98%, HP1b binding inh 5.6µM*, JMJD2A Tudor 6.3µM* and G9a inh 1.3µM*.
`O=S(=O)(c1ccccc1)N1CCC2(CCN(Cc3ccncc3)CC2)CC1` gave Sfp PPTase inh -6% and G9a inh 0%[12.7 µM].
For Cc1ccc(-c2nnn(CC(=O)N3CCC(C)CC3)n2)o1 the results were BAZ2B block -7%, Sfp PPTase inh 22%, HP1b binding inh 43%, JMJD2A Tudor -6% and G9a inh 35µM*.
COc1ccc(-c2ccc(-c3nc4c(c(=O)[nH]c(=O)n4Cc4ccccc4)n3C)o2)c([N+](=O)[O-])c1 was read as L3MBTL1 block -2%, BAZ2B block inconclusive, Sfp PPTase inh 10µM*, HP1b binding inh 2%, JMJD2A Tudor -17% and G9a inh inconclusive.
Screening COc1ccc(-c2csc(NC(=O)c3cc(C)oc3C)n2)cc1OC returned BAZ2B block 35µM*, Sfp PPTase inh -20%, HP1b binding inh -21%, JMJD2A Tudor inconclusive and G9a inh 50µM*.
COc1ccc(C(=O)N/C(=C\c2cc(OC)c(OC)cc2[N+](=O)[O-])C(=O)NCCO)cc1 was read as L3MBTL1 block 6%, BAZ2B block -7%, Sfp PPTase inh 71µM*, HP1b binding inh 33% and JMJD2A Tudor 0%.
For Cc1ccc(S(=O)(=O)Nc2nnc(CC(C)(C)C)s2)cc1 the results were L3MBTL1 block 1%, BAZ2B block -21%, Sfp PPTase inh 79µM*, HP1b binding inh -5%, JMJD2A Tudor -21% and G9a inh 35µM*.
CC1=C(c2ccc(C)cc2)S(=O)(=O)N(Cc2ccc(C(=O)NCc3cccc(C)c3)cc2)C1=O was read as BAZ2B block -11%, HP1b binding inh 60%, JMJD2A Tudor -22% and G9a inh -3%[59 µM].
`Fc1ccc(-c2cn3cc(Cc4ccc(Cl)cc4)sc3n2)cc1` gave BAZ2B block -14%, HP1b binding inh 40%, JMJD2A Tudor -1% and G9a inh 11%[59 µM].
CS(=O)(=O)N1N=C(c2ccco2)CC1c1ccc(Cl)cc1 (configuration not stated) was read as L3MBTL1 block 10%, BAZ2B block -6%, Sfp PPTase inh -5%, HP1b binding inh 6%, JMJD2A Tudor -17% and G9a inh 50µM*.
For COc1cc(OC)cc(-c2nnc(SCC(=O)N3CCC(C)CC3)o2)c1 the results were BAZ2B block -7%, HP1b binding inh -3%, JMJD2A Tudor -2% and G9a inh 22µM*.
CCN(CC)c1ccc(/C=C2\CCC(/C=C(\C#N)C(=O)Nc3ccccc3F)=C2N2CCOCC2)cc1 was read as L3MBTL1 block -14%, BAZ2B block inconclusive, Sfp PPTase inh 7%, HP1b binding inh inconclusive, JMJD2A Tudor inconclusive and G9a inh inconclusive.
Screening O=C(CSc1nnc(-c2cccnc2)n1Cc1ccco1)c1ccc2ccccc2c1 returned L3MBTL1 block -6%, BAZ2B block 0%, Sfp PPTase inh -29%, HP1b binding inh -2%, JMJD2A Tudor -33% and G9a inh 50µM*.
For CCn1c(=S)[nH]c2sc3c(c2c1=O)CCCC3 the results were L3MBTL1 block 7%, BAZ2B block -2%, Sfp PPTase inh 2%, HP1b binding inh 5% and JMJD2A Tudor -16%.
For O=c1oc(-c2ccccc2)nc2sc3c(c12)CCC3 the results were L3MBTL1 block 13µM*, BAZ2B block 50µM*, Sfp PPTase inh -28%, HP1b binding inh 4%, JMJD2A Tudor -27% and G9a inh -17%.
O=C(Cc1ccccc1)Nc1cccc(N2C(=O)C=CC2=O)c1 was read as L3MBTL1 block 1%, BAZ2B block inconclusive, Sfp PPTase inh -86%, HP1b binding inh inconclusive, JMJD2A Tudor 20µM* and G9a inh 0.35µM*.
Cn1cccc1C(=O)NC(=O)CSc1cccc[n+]1[O-] was read as L3MBTL1 block -9%, BAZ2B block -37%, Sfp PPTase inh inconclusive, HP1b binding inh 13%, JMJD2A Tudor -10% and G9a inh 28µM*.
Screening Cc1ccc(C2SCC(=O)N2Cc2cn3ccsc3n2)o1 (configuration not stated) returned L3MBTL1 block 4%, BAZ2B block 11%, Sfp PPTase inh 56µM*, HP1b binding inh 38%, JMJD2A Tudor -8% and G9a inh inconclusive.
Screening CCc1cccc(NC(=O)C2CCC(CNS(=O)(=O)c3ccc(Br)s3)CC2)c1 (configuration not stated) returned BAZ2B block 0%, HP1b binding inh 34%, JMJD2A Tudor -18% and G9a inh 14%[59 µM].
For Oc1ccc(/C=C/c2nc(-c3ccccc3O)n(-c3ccccc3)n2)c(O)c1 the results were BAZ2B block 32µM*, HP1b binding inh 1%, JMJD2A Tudor inconclusive and G9a inh inconclusive.
For COc1ccccc1N1CCN(Cc2cc3c(cc2Br)OCCO3)CC1 the results were BAZ2B block inconclusive, Sfp PPTase inh -4%, HP1b binding inh -12%, JMJD2A Tudor inconclusive and G9a inh inconclusive.
For Cc1ccccc1CSc1nnc(-c2ccco2)n1Cc1ccco1 the results were L3MBTL1 block -11%, BAZ2B block 50µM*, Sfp PPTase inh -11%, HP1b binding inh -9%, JMJD2A Tudor inconclusive and G9a inh 23%[0.501 µM].
Screening Cc1cccc(CSCCNC(=O)CN(c2ccccc2)S(=O)(=O)N(C)C)c1 returned BAZ2B block 20%, HP1b binding inh 59%, JMJD2A Tudor -3% and G9a inh 30%[59 µM].
For CCOC(=O)C1C(=O)NC(SCC(N)=O)=C(C#N)C1c1ccccc1OCC (configuration not stated) the results were L3MBTL1 block -6%, BAZ2B block -28%, Sfp PPTase inh 16µM*, HP1b binding inh -15%, JMJD2A Tudor inconclusive and G9a inh 20µM*.
O=C(COc1ccccc1)Nc1ccc2nc(SCC(=O)N3CCOCC3)sc2c1 was read as BAZ2B block -14%, HP1b binding inh 22%, JMJD2A Tudor -16% and G9a inh -3%[59 µM].
`CCc1ccc(NC(=O)Nc2cccs2)cc1` gave L3MBTL1 block -17%, BAZ2B block inconclusive, Sfp PPTase inh 50µM*, HP1b binding inh 9%, JMJD2A Tudor -19% and G9a inh 10µM*.
`O=C(CSCc1cnn(-c2ccccc2)c1-n1cccc1)NCC1CCCO1` (configuration not stated) gave BAZ2B block -1%, Sfp PPTase inh 13%, HP1b binding inh 23%, JMJD2A Tudor -7% and G9a inh 50µM*.
